Experimental data published in PubChem BioAssay (Tox21).
Records with an inconclusive call do not appear. The source holds several records for some structures; these can differ, active in one and inactive in another. Calls of active or inactive are those of the source. Unless noted, the call rests on the fitted dose curve.

tested on: not listed separately; experiment: qHTS assay to identify small molecule antagonists of the sonic hedgehog signaling (Shh) pathway (AID 1259369); settings: NIH/3T3 Gli1-Luc reporter, Shh antagonist, luminescence 24 h; series mostly up to 92.4 µM; activity change, negative = inhibition: at the top concentration; further: nearly all actives have a fitted effect of over 45% in size; further: potency means the concentration at half of the fitted maximal effect
Procedure, shortened: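 NIH/3T3-derived 3T3Gli1-Luc cells with stably integrated Gli1-Luc reporter were preincubated 4hr at 37 C, then given compounds in DMSO plus Shh conditioned medium and incubated 24hr. Firefly luciferase luminescence read after 30min reagent at room temperature.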
On the % scale 0 is the no-effect control and ±100 the full control effect.

Compound | activity change, negative = inhibition | Potency
O=C(NCc1cccnc1)Nc1ccc([N+](=O)[O-])cc1 | -19.4% (inactive) | 
CC[C@H]1C[C@H]2[C@@H]3CCC4=CC(=O)CC[C@@H]4[C@H]3CC[C@]2(C)[C@H]1O | -5.68% [at 42.5 µM] (inactive) | 
O=C(CBr)Nc1ccc(Cl)cc1C(=O)c1ccccc1F | -14.9% [at 42.5 µM] (inactive) | 
ClCC(Br)CBr (centres undefined) | 38.1% (inactive) | 
COc1c(C(C)(C)C)cc([N+](=O)[O-])c(C)c1[N+](=O)[O-] | -3.34% (inactive) | 
c1ccoc1 | 0% (inactive) | 
CCCC(=O)Cl | 12.5% (inactive) | 
Nc1nc(=S)[nH][nH]1 | 30.8% (inactive) | 
Brc1ccc(Oc2ccccc2)cc1 |  | 31.4 µM (active) and inactive
CCOP(=S)(OCC)SCSCC | 0% (inactive) | 
ClC=C(Cl)Cl | 15.7% (inactive) | 
COC(N)=O | 3.32% (inactive) | 
CCC(Cl)CCl (centres undefined) | 29.1% (inactive) | 
CCCN(CCCl)c1c([N+](=O)[O-])cc(C(F)(F)F)cc1[N+](=O)[O-] | 14.1% (inactive) | 
Cn1cc[n+](C)c1 (tested in a mixture with another compound) | 25.8% (inactive) | 
C=CC(C)=O | 7.82% (inactive) | 
O=C(NC(=O)c1c(F)cccc1F)Nc1ccc(OC(F)(F)C(F)OC(F)(F)F)c(Cl)c1 (centres undefined) | -23.1% [at 42.5 µM] (inactive) | 
COc1cc(Cl)c(OC)cc1Cl | 10% (inactive) | 
COCCOCCO |  | 27.3 µM (active)
CCOP(=S)(Oc1ccc([N+](=O)[O-])cc1)c1ccccc1 (centres undefined) | 14.1% (inactive) | 
CC(=O)[C@H]1CC[C@H]2[C@@H]3CC[C@H]4C[C@](C)(O)CC[C@]4(C)[C@H]3CC[C@]12C | 16.9% [at 42.5 µM] (inactive) | 
CCBr | -6.13% (inactive) | 
CN(N=O)c1ccc([N+](=O)[O-])cc1 | -20% (inactive) | 
O=C(O)COc1ccc(Cl)cc1 | 1.76% (inactive) | 
CO[C@@H]1[C@H](OC(=O)NC(=O)CCl)CC[C@]2(CO2)[C@H]1[C@@]1(C)O[C@@H]1CC=C(C)C | -6.49% [at 19 µM] (inactive) | 
CCCCNP(N)(N)=S | -13.8% (inactive) | 
Cl/C=C\C[N+]12CN3CN(CN(C3)C1)C2 | -37.2% (inactive) | 
CCOP(=S)(OCC)Oc1cc(Cl)c(Br)cc1Cl | 4.56% (inactive) | 

molecular target: Estrogen receptor beta (Homo sapiens) (UniProt Q92731); experiment: qHTS assay to identify small molecule agonists of the estrogen receptor beta (ER-beta) signaling pathway (AID 1259377; active means well fitted activation curve with a large enough effect in the signal ratio in the repeat runs, not every such curve was filed as active; the % refers to the signal ratio); settings: ER-beta-UAS-bla HEK293T, beta-lactamase FRET ratio, 16 h; series mostly up to 92.4 µM; activation: at the top concentration
Procedure, shortened: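 ER-beta-UAS-bla HEK293T (GripTite) cells carrying a UAS-driven beta-lactamase reporter, in medium with 2% charcoal-stripped FBS, were exposed to compounds for 16 hr at 37C; LiveBLAzer B/G FRET substrate was then added and fluorescence read after 2 hours at room temperature.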

Sequence of Estrogen receptor beta (Homo sapiens) (Q92731 whole entry, looked up): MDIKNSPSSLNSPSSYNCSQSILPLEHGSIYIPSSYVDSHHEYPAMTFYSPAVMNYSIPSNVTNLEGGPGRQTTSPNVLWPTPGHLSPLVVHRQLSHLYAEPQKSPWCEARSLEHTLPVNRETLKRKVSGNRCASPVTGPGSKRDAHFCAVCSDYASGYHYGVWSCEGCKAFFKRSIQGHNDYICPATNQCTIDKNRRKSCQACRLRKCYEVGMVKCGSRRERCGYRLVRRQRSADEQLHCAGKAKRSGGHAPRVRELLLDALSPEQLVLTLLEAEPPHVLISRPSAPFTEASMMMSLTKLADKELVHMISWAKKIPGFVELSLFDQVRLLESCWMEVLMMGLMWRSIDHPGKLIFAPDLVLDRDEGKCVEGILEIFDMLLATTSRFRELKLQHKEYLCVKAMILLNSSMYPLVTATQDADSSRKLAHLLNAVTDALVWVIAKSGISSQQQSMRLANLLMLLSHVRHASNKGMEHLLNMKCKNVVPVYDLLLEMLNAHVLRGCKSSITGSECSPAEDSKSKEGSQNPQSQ

Compound | activation
O=C(NCc1cccnc1)Nc1ccc([N+](=O)[O-])cc1 | -2.66% (inactive)
CC[C@H]1C[C@H]2[C@@H]3CCC4=CC(=O)CC[C@@H]4[C@H]3CC[C@]2(C)[C@H]1O | -0.387% [at 42.5 µM] (inactive)
O=C(CBr)Nc1ccc(Cl)cc1C(=O)c1ccccc1F | 0.527% [at 42.5 µM] (inactive)
ClCC(Br)CBr (centres undefined) | -0.396% (inactive)
c1ccoc1 | -0.93% (inactive)
Nc1nc(=S)[nH][nH]1 | 8.73% (inactive)
O=[N+]([O-])c1ccc(F)c([N+](=O)[O-])c1 | -5.36% (inactive)
CCOP(=S)(OCC)SCSCC | -0.105% (inactive)
COC(N)=O | 0.133% (inactive)
CCC(Cl)CCl (centres undefined) | 4.45% (inactive)
CCCN(CCCl)c1c([N+](=O)[O-])cc(C(F)(F)F)cc1[N+](=O)[O-] | 1.49% (inactive)
COc1cc(Cl)c(OC)cc1Cl | 3.95% (inactive)
Clc1ccc(C(OCCN2CCCCC2)c2ccccc2)cc1 (centres undefined) | -0.43% [at 42.5 µM] (inactive)
CCOP(=S)(Oc1ccc([N+](=O)[O-])cc1)c1ccccc1 (centres undefined) | 3.53% (inactive)
CC(=O)[C@H]1CC[C@H]2[C@@H]3CC[C@H]4C[C@](C)(O)CC[C@]4(C)[C@H]3CC[C@]12C | -0.365% [at 42.5 µM] (inactive)
CCBr | -1.37% (inactive)
O=C(O)COc1ccc(Cl)cc1 | -0.79% (inactive)
CN1C(=O)C(O)N=C(c2ccccc2)c2cc(Cl)ccc21 (centres undefined) | -3.46% (inactive)
CO[C@@H]1[C@H](OC(=O)NC(=O)CCl)CC[C@]2(CO2)[C@H]1[C@@]1(C)O[C@@H]1CC=C(C)C | -2.62% [at 19 µM] (inactive)
Cl/C=C\C[N+]12CN3CN(CN(C3)C1)C2 | 10.1% (inactive)
CCOP(=S)(OCC)Oc1cc(Cl)c(Br)cc1Cl | 3.44% (inactive)

molecular target: Estrogen receptor beta (Homo sapiens) (UniProt Q92731); experiment: qHTS assay to identify small molecule antagonists of the estrogen receptor beta (ER-beta) signaling pathway (AID 1259378; active means well fitted inhibition curve with a large enough effect in the signal ratio in the repeat runs, not every such curve was filed as active; the % refers to the signal ratio; further: potency means the concentration at half of the fitted maximal effect); settings: ER-beta-UAS-bla HEK293T, beta-lactamase FRET ratio, 16 h; series mostly up to 92.4 µM; activity, negative = inhibition: at the top concentration
Procedure, shortened: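 ER-beta-UAS-bla HEK293T cells in 2% charcoal-stripped FBS medium treated with compound plus 1nM final 17-beta-estradiol for 16 hr at 37C. Beta-lactamase reporter read by FRET substrate fluorescence after 2 hours at room temperature.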

Compound | activity, negative = inhibition | Potency
O=C(NCc1cccnc1)Nc1ccc([N+](=O)[O-])cc1 | -3.19% (inactive) | 
O=C(CBr)Nc1ccc(Cl)cc1C(=O)c1ccccc1F | -17.2% [at 42.5 µM] (inactive) | 
ClCC(Br)CBr (centres undefined) | -2.28% (inactive) | 
COc1c(C(C)(C)C)cc([N+](=O)[O-])c(C)c1[N+](=O)[O-] | -4.93% (inactive) | 
c1ccoc1 | -4.61% (inactive) | 
Nc1nc(=S)[nH][nH]1 | -5.62% (inactive) | 
CCOP(=S)(OCC)SCSCC | 10.7% (inactive) | 
COC(N)=O | 3.48% (inactive) | 
CCC(Cl)CCl (centres undefined) | 8.2% (inactive) | 
CCCN(CCCl)c1c([N+](=O)[O-])cc(C(F)(F)F)cc1[N+](=O)[O-] | 19.4% (inactive) | 
O=C(NC(=O)c1c(F)cccc1F)Nc1ccc(OC(F)(F)C(F)OC(F)(F)F)c(Cl)c1 (centres undefined) | -5.41% [at 42.5 µM] (inactive) | 
COc1cc(Cl)c(OC)cc1Cl | -0.234% (inactive) | 
Clc1ccc(C(OCCN2CCCCC2)c2ccccc2)cc1 (centres undefined) | -0.275% [at 42.5 µM] (inactive) | 
CCOP(=S)(Oc1ccc([N+](=O)[O-])cc1)c1ccccc1 (centres undefined) | 1.96% (inactive) | 
CC(=O)[C@H]1CC[C@H]2[C@@H]3CC[C@H]4C[C@](C)(O)CC[C@]4(C)[C@H]3CC[C@]12C |  | 2.11 µM (active)
CCBr | -1.43% (inactive) | 
O=C(O)COc1ccc(Cl)cc1 | 2.69% (inactive) | 
CO[C@@H]1[C@H](OC(=O)NC(=O)CCl)CC[C@]2(CO2)[C@H]1[C@@]1(C)O[C@@H]1CC=C(C)C | -21.4% [at 19 µM] (inactive) | 
CCCCNP(N)(N)=S | -13.8% (inactive) | 
Cl/C=C\C[N+]12CN3CN(CN(C3)C1)C2 | 5.21% (inactive) | 
